# Measurements as given in ChEMBL document CHEMBL2218924, “A broad activity screen in support of a chemogenomic map for kinase signalling research and drug discovery” (Biochem J, 2013).
# Legend:
# [1] = molecular target: Homeodomain-interacting protein kinase 2 (Homo sapiens) (UniProt Q9H2X6); conditions: at 1 µM
# [2] = molecular target: T1, Serine/threonine-protein kinase haspin (Homo sapiens) (UniProt Q8TF76); conditions: at 10 µM
# T1 sequence (whole entry): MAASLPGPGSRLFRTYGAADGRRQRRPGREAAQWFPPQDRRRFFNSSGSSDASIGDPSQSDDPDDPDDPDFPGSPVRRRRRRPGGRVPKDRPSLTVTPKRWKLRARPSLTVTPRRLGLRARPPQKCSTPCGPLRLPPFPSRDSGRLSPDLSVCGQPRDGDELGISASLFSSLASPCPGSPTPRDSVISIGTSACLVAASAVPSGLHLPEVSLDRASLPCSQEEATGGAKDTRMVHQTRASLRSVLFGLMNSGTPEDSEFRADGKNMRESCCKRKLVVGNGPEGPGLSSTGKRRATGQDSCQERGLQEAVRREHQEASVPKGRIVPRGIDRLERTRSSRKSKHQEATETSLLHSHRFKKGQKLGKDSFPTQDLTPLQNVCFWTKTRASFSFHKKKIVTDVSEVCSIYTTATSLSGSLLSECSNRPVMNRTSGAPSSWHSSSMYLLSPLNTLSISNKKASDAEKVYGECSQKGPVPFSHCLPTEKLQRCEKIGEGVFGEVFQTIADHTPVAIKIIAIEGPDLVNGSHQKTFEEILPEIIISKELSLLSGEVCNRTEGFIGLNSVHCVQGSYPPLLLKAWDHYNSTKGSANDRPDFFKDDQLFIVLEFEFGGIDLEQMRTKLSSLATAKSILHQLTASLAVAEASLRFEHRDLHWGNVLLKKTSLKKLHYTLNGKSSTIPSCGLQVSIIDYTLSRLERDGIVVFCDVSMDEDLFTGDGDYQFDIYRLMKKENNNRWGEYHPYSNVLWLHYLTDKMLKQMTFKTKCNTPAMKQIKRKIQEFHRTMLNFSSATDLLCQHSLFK
# [3] = molecular target: Tyrosine-protein kinase HCK (Homo sapiens) (UniProt P08631); conditions: at 1 µM
# Chain of Tyrosine-protein kinase HCK (Homo sapiens) (P08631 2-526 limits assumed): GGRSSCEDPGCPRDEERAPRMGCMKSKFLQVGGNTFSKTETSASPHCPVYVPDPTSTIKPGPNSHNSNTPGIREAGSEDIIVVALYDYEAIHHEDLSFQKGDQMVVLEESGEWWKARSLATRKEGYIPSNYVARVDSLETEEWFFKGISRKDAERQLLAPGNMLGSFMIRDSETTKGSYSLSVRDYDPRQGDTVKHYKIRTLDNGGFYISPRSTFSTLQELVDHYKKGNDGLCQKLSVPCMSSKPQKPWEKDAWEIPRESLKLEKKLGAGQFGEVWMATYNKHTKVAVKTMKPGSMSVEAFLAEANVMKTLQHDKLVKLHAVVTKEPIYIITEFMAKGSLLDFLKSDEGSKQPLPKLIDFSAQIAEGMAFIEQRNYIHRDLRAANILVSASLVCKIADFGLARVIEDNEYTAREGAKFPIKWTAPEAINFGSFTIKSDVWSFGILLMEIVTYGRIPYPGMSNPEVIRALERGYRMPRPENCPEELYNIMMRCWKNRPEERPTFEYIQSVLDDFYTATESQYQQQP
# [4] = molecular target: Tyrosine-protein kinase HCK (Homo sapiens) (UniProt P08631); conditions: at 10 µM
# [5] = molecular target: Tyrosine-protein kinase HCK (Homo sapiens) (UniProt P08631); conditions: at 1 µM; remark: listed apart in the source
# [6] = molecular target: Tyrosine-protein kinase HCK (Homo sapiens) (UniProt P08631); conditions: at 10 µM; remark: listed apart in the source
# [7] = molecular target: Insulin-like growth factor 1 receptor (Homo sapiens) (UniProt P08069); conditions: at 1 µM
# Chain of Insulin-like growth factor 1 receptor (Homo sapiens) (P08069 31-736 limits assumed): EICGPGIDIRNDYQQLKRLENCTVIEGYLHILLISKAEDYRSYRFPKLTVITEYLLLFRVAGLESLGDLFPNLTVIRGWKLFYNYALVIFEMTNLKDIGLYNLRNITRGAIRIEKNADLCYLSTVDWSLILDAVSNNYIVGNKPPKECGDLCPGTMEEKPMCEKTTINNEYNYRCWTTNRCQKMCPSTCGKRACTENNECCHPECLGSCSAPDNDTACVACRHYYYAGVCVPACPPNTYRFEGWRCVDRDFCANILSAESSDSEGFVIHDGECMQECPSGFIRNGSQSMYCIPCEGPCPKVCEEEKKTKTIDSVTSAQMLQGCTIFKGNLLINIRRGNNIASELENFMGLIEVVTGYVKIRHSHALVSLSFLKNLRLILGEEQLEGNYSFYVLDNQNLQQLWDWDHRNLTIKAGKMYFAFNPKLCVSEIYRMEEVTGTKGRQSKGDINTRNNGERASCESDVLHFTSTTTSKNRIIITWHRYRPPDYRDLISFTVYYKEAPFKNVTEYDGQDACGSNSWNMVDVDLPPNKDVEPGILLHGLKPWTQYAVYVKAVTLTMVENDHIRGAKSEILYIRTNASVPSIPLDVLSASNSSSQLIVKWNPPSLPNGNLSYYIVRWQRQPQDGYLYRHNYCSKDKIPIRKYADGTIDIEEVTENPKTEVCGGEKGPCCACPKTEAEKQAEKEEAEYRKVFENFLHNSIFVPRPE
# Chain of Insulin-like growth factor 1 receptor (Homo sapiens) (P08069 741-1367 limits assumed): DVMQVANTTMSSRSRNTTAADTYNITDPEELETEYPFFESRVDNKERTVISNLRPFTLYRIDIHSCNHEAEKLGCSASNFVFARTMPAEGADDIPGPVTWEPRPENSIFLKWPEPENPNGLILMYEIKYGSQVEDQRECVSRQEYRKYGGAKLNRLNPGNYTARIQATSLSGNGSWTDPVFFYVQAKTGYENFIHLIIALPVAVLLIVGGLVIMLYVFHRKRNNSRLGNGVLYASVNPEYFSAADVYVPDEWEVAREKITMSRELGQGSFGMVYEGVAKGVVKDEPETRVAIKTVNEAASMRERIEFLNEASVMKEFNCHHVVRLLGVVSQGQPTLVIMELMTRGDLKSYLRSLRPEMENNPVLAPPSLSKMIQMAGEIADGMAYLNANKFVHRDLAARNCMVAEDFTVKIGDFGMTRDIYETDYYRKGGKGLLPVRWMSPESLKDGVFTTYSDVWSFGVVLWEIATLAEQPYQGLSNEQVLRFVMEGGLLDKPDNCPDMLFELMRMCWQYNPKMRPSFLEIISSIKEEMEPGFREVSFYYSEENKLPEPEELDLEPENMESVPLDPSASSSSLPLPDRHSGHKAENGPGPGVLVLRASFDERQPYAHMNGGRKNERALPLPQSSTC
# [8] = molecular target: Insulin-like growth factor 1 receptor (Homo sapiens) (UniProt P08069); conditions: at 10 µM
# [9] = molecular target: Glycogen synthase kinase-3 alpha (Homo sapiens) (UniProt P49840); conditions: at 10 µM
# Chain of Glycogen synthase kinase-3 alpha (Homo sapiens) (P49840 2-483 limits assumed): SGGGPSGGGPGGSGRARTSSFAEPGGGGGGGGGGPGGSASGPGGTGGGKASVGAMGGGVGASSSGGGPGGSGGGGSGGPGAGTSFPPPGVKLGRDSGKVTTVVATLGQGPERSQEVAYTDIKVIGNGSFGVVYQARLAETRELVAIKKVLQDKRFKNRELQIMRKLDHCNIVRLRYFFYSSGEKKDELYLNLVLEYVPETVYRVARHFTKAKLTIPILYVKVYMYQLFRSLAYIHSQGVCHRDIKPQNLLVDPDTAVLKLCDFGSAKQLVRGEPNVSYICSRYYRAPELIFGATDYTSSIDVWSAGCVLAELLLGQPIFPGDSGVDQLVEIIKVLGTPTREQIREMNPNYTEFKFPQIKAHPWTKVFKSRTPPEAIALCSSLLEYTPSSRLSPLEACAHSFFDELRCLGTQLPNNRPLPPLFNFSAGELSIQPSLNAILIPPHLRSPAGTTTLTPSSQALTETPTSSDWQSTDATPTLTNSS
# [10] = molecular target: Homeodomain-interacting protein kinase 1 (Homo sapiens) (UniProt Q86Z02); conditions: at 10 µM
# [11] = molecular target: Homeodomain-interacting protein kinase 2 (Homo sapiens) (UniProt Q9H2X6); conditions: at 10 µM
# [12] = molecular target: Glycogen synthase kinase-3 alpha (Homo sapiens) (UniProt P49840); conditions: at 1 µM
# [13] = molecular target: Glycogen synthase kinase-3 beta (Homo sapiens) (UniProt P49841); conditions: at 1 µM
# Chain of Glycogen synthase kinase-3 beta (Homo sapiens) (P49841 whole entry, looked up): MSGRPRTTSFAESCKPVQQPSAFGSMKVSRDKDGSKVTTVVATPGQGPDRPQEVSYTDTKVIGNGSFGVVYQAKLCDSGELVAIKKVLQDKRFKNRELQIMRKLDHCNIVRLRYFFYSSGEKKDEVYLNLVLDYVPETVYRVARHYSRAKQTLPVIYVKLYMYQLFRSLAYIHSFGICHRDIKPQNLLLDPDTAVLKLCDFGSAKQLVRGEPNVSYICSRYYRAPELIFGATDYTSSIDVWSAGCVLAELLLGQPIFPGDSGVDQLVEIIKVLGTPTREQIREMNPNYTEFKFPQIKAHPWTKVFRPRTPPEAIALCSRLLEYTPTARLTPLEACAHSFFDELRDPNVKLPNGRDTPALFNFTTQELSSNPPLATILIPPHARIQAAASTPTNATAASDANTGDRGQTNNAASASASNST
# [14] = molecular target: Glycogen synthase kinase-3 beta (Homo sapiens) (UniProt P49841); conditions: at 10 µM
# [15] = molecular target: T1, Serine/threonine-protein kinase haspin (Homo sapiens); conditions: at 1 µM
# [16] = molecular target: Homeodomain-interacting protein kinase 3 (Homo sapiens) (UniProt Q9H422); conditions: at 1 µM
# [17] = molecular target: Homeodomain-interacting protein kinase 3 (Homo sapiens) (UniProt Q9H422); conditions: at 10 µM
# Chain of Homeodomain-interacting protein kinase 2 (Homo sapiens) (Q9H2X6 whole entry, looked up): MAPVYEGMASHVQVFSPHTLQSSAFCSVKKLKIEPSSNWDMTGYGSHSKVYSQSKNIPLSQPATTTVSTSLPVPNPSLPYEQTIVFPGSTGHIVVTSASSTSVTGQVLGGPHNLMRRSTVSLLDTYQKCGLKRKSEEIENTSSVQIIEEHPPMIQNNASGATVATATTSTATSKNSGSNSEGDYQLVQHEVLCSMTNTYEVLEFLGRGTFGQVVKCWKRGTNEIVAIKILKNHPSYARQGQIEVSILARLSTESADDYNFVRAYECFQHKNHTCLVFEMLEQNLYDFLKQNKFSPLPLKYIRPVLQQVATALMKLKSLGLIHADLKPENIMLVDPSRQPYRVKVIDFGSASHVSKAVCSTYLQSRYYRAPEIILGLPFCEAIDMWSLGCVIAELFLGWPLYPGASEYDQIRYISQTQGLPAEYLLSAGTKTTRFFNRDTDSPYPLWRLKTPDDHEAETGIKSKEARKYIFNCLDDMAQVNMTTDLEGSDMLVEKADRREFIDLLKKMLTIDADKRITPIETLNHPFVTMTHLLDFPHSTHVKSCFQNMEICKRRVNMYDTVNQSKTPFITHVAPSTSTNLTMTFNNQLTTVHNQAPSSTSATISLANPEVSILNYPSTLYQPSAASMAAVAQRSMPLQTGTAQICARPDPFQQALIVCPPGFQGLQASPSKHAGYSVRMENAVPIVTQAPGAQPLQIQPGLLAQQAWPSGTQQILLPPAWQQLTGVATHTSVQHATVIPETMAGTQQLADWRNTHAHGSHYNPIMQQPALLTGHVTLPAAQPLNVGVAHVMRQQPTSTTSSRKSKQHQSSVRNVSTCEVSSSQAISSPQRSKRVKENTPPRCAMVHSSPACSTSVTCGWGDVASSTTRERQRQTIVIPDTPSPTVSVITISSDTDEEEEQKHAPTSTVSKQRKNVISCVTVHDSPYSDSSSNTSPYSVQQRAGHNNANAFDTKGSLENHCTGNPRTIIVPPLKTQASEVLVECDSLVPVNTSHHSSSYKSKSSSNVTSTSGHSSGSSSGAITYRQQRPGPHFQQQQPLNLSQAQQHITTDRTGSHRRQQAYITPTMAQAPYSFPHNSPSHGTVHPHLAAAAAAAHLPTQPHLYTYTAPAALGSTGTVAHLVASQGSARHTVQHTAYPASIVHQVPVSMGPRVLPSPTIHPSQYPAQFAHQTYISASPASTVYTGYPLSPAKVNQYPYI
structure (smiles),measurement,setting,value
N#C/C(=C\c1ccc(O)c(O)c1)C(=O)NCc1ccccc1,residual activity,[1],101%
same,residual activity,[2],48%
same,residual activity,[3],78%
same,residual activity,[4],70%
same,residual activity,[5],102%
same,residual activity,[6],80%
same,residual activity,[7],144%
same,residual activity,[8],65%
CSc1nc(-c2ccc(F)cc2)c(-c2ccnc(NC(C)c3ccccc3)c2)[nH]1 (stereo not drawn),residual activity,[9],96%
same,residual activity,[10],97%
same,residual activity,[11],86%
same,residual activity,[3],85%
same,residual activity,[4],51%
same,residual activity,[5],102%
same,residual activity,[6],86%
CCOc1nc(NC(=O)Cc2cc(OC)ccc2OC)cc(N)c1C#N,residual activity,[3],78%
same,residual activity,[4],71%
same,residual activity,[8],130%
Nc1n[nH]c2nc3ccccc3nc12,residual activity,[12],81%
same,residual activity,[9],50%
same,residual activity,[13],100%
same,residual activity,[14],80%
same,residual activity,[10],87%
same,residual activity,[1],98%
same,residual activity,[11],59%
same,residual activity,[15],96%
same,residual activity,[2],41%
same,residual activity,[3],75%
same,residual activity,[4],60%
same,residual activity,[6],88%
same,residual activity,[7],121%
same,residual activity,[8],132%
CC(C)N(CCC(=O)c1ccc2ccccc2c1)Cc1ccccc1,residual activity,[9],135%
same,residual activity,[16],86%
same,residual activity,[17],100%
same,residual activity,[15],81%
same,residual activity,[2],66%
same,residual activity,[3],79%
same,residual activity,[4],64%
COc1ccc(-c2cnc3c(-c4ccsc4)cnn3c2)cc1,residual activity,[13],87%
same,residual activity,[14],88%
same,residual activity,[1],93%
same,residual activity,[11],95%
same,residual activity,[15],95%
same,residual activity,[2],83%
same,residual activity,[3],59%
same,residual activity,[4],76%
same,residual activity,[7],134%
